Measurements from PubChem BioAssay AID1159580 (chemical genetic matrix, 2015).
Values joined by “and” are separate entries in the source; they are usually repeats but may differ in a detail not shown here. Equal values may be shown once. Among all 5,500 compounds or so, about 2,000 (36%) were called active. Roughly 18% stayed inconclusive and do not appear here. Cut-off read from the data, not from the text of the source: active = normalized growth mostly below about 0.91 (no sharp cut-off); inconclusive = no clear call, values can overlap the other calls; inactive = mostly above about 0.92. Some of the results follow.

Experiment: chemical genetic growth profiling, strain panel (AID 1159580);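 note: tested at 20 µM; growth read once vehicle control cultures reached saturation at 30 °C; 1 = growth at the plate median or of vehicle wells; lower values mean less growth of the strain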
Settings: S. cerevisiae deletion strains, growth OD

Measured: normalized growth

Cc1cc(C2CCCCC2)n(O)c(=O)c1
active: locus YAL013W, strain DEP1, active compounds read low 0.0568 | locus YAL021C, strain ccr4, active compounds read low 0.0678 | locus YAL026C, strain drs2, active compounds read low 0.0676 | locus YAL030W, strain snc1, active compounds read low 0.0625 | locus YBL061C, strain skt5, active compounds read low 0.0672 | locus YBR009C, strain hhf1, active compounds read low 0.0705 | locus YBR021W, strain FUR4, active compounds read low 0.0983 | locus YBR023C, strain chs3, active compounds read low 0.0704 | locus YBR171W, strain sec66, active compounds read low 0.0805 | locus YBR229C, strain ROT2, active compounds read low 0.0502 | locus YBR231C, strain swc5, active compounds read low 0.0693 | locus YBR279W, strain paf1, active compounds read low 0.0649 | locus YCL011C, strain gbp2, active compounds read low 0.0616 | locus YCL016C, strain dcc1, active compounds read low 0.0719 | locus YCL029C, strain bik1, active compounds read low 0.0632 | locus YCL061C, strain MRC1, active compounds read low 0.0677 | locus YCL069W, strain vba3, active compounds read low 0.0654 | locus YCR088W, strain abp1, active compounds read low 0.0632 | locus YDL005C, strain med2, active compounds read low 0.0889 | locus YDL035C, strain GPR1, active compounds read low 0.0542 | locus YDL040C, strain nat1, active compounds read low 0.0679 | locus YDL074C, strain BRE1, active compounds read low 0.0802 | locus YDL101C, strain DUN1, active compounds read low 0.0596 | locus YDL134C, strain PPH21, active compounds read low 0.0521 | locus YDL185W, strain tfp1, active compounds read low 0.058 | locus YDL192W, strain arf1, active compounds read low 0.0653 | locus YDR001C, strain nth1, active compounds read low 0.0631 | locus YDR069C, strain doa4, active compounds read low 0.0665 | locus YDR101C, strain arx1, active compounds read low 0.06 | locus YDR137W, strain rgp1, active compounds read low 0.0918 | locus YDR159W, strain sac3, active compounds read low 0.0928 | locus YDR162C, strain NBP2, active compounds read low 0.0474 | locus YDR195W, strain ref2 0.135 | locus YDR297W, strain sur2, active compounds read low 0.0662 | locus YDR318W, strain mcm21, active compounds read low 0.0655 | locus YDR334W, strain swr1, active compounds read low 0.0673 | locus YDR335W, strain msn5, active compounds read low 0.0634 | locus YDR388W, active compounds read low 0.0556 | locus YDR392W, strain spt3, active compounds read low 0.101 | locus YDR502C, strain sam2, active compounds read low 0.0664 | locus YEL003W, strain gim4, active compounds read low 0.0625 | locus YEL037C, strain rad23, active compounds read low 0.0622 | locus YEL061C, strain CIN8 (second series), active compounds read low 0.0671 | locus YEL061C, strain CIN8, active compounds read low 0.0514 | locus YER015W, strain faa2, active compounds read low 0.0656 | locus YER016W, strain bim1, active compounds read low 0.0682 | locus YER110C, active compounds read low 0.0812 | locus YER111C, strain swi4, active compounds read low 0.0758 | locus YER155C, strain BEM2 (second series), active compounds read low 0.0947 | locus YER155C, strain BEM2, active compounds read low 0.0718 | locus YER167W, strain BCK2, active compounds read low 0.0519 | locus YFR010W, strain ubp6, active compounds read low 0.0703 | locus YGL078C, strain dbp3, active compounds read low 0.0608 | locus YGL086W, strain mad1, active compounds read low 0.0597 | locus YGL167C, strain pmr1, active compounds read low 0.0798 | locus YGL173C, strain kem1, active compounds read low 0.0716 | locus YGL227W, strain vid30, active compounds read low 0.0707 | locus YGL240W, strain doc1, active compounds read low 0.0866 | locus YGL248W, strain PDE1, active compounds read low 0.0515 | locus YGL253W, strain hxk2, active compounds read low 0.058 | locus YGR078C, strain PAC10, active compounds read low 0.0546 | locus YGR135W, strain pre9, active compounds read low 0.065 | locus YGR252W, strain gcn5, active compounds read low 0.175 | locus YHR013C, strain ard1, active compounds read low 0.11 | locus YHR027C, strain rpn1, active compounds read low 0.0647 | locus YHR030C, strain SLT2, active compounds read low 0.0526 and 0.0937 | locus YHR079C, strain IRE1 (second series), active compounds read low 0.0583 | locus YHR079C, strain IRE1, active compounds read low 0.109 | locus YHR094C, strain hxt1, active compounds read low 0.0632 | locus YHR129C, strain ARP1, active compounds read low 0.0642 | locus YHR142W, strain chs7, active compounds read low 0.0791 | locus YHR200W, strain rpn10, active compounds read low 0.0659 | locus YIL066C, strain RNR3, active compounds read low 0.0522 | locus YIL073C, strain SPO22, active compounds read low 0.112 | locus YIL125W, strain kgd1, active compounds read low 0.0598 | locus YIR030C, strain dcg1, active compounds read low 0.0627 | locus YJL092W, strain hpr5, active compounds read low 0.063 | locus YJL095W, strain BCK1 (second series), active compounds read low 0.0609 | locus YJL095W, strain BCK1, active compounds read low 0.063 and 0.0938 | locus YJL115W, strain asf1, active compounds read low 0.0778 | locus YJL129C, strain trk1, active compounds read low 0.0912 | locus YJL134W, strain LCB3, active compounds read low 0.0539 | locus YJL154C, strain vps35, active compounds read low 0.0631 | locus YJL164C, strain tpk1, active compounds read low 0.0734 | locus YJL166W, strain qcr8, active compounds read low 0.0662 | locus YJL168C, strain set2, active compounds read low 0.0634 | locus YJL187C, strain SWE1 (second series), active compounds read low 0.053 | locus YJL187C, strain SWE1, active compounds read low 0.0672 | locus YJR043C, strain POL32, active compounds read low 0.068 | locus YJR066W, strain TOR1, active compounds read low 0.00216 | locus YJR075W, strain HOC1, active compounds read low 0.0627 | locus YKL009W, strain mrt4, active compounds read low 0.0702 | locus YKL068W, active compounds read low 0.0617 | locus YKL085W, strain MDH1 (second series), active compounds read low 0.0539 | locus YKL085W, strain MDH1, active compounds read low 0.0539 | locus YKL160W, strain elf1, active compounds read low 0.0716 | locus YKL190W, strain CNB1, active compounds read low 0.0484 | locus YKR001C, strain vps1, active compounds read low 0.0653 | locus YKR026C, strain gcn3, active compounds read low 0.0732 | locus YKR091W, strain srl3, active compounds read low 0.069 | locus YLL001W, strain dnm1, active compounds read low 0.0664 | locus YLL026W, active compounds read low 0.0595 | locus YLL041C, strain sdh2, active compounds read low 0.0627 | locus YLR027C, strain aat2, active compounds read low 0.0603 | locus YLR039C, strain RIC1, active compounds read low 0.0987 | locus YLR058C, strain SHM2, active compounds read low 0.0519 | locus YLR102C, strain apc9, active compounds read low 0.0656 | locus YLR113W, strain HOG1, active compounds read low 0.121 | locus YLR221C, strain rsa3, active compounds read low 0.0659 | locus YLR258W, strain gsy2, active compounds read low 0.0669 | locus YLR262C, strain YPT6 (second series), active compounds read low 0.0856 | locus YLR262C, strain YPT6, active compounds read low 0.115 | locus YLR268W, strain sec22, active compounds read low 0.0687 | locus YLR320W, strain mms22, active compounds read low 0.0895 | locus YLR330W, strain CHS5, active compounds read low 0.0525 | locus YLR342W, strain FKS1 (second series), active compounds read low 0.0737 | locus YLR342W, strain FKS1, active compounds read low 0.0735 | locus YLR357W, strain rsc2, active compounds read low 0.133 | locus YLR370C, strain arc18, active compounds read low 0.0637 | locus YLR371W, strain rom2, active compounds read low 0.0664 | locus YLR384C, strain iki3, active compounds read low 0.0637 | locus YLR418C, strain cdc73, active compounds read low 0.0958 | locus YML016C, strain PPZ1, active compounds read low 0.0483 | locus YML032C, strain rad52, active compounds read low 0.0723 | locus YML120C, strain ndi1, active compounds read low 0.0605 | locus YML124C, strain tub3, active compounds read low 0.0619 | locus YMR058W, strain fet3, active compounds read low 0.0627 | locus YMR078C, strain ctf18, active compounds read low 0.0787 | locus YMR125W, strain sto1, active compounds read low 0.0836 | locus YMR129W, active compounds read low 0.0601 | locus YMR205C, strain PFK2, active compounds read low 0.0903 | locus YMR223W, strain ubp8, active compounds read low 0.0675 | locus YMR231W, strain pep5, active compounds read low 0.0767 | locus YMR307W, strain GAS1, active compounds read low 0.146 | locus YNL067W, strain RPL9B, active compounds read low 0.0522 | locus YNL071W, strain lat1, active compounds read low 0.0645 | locus YNL183C, strain NPR1, active compounds read low 0.0014 | locus YNL209W, strain ssb2, active compounds read low 0.0627 | locus YNL233W, strain BNI4, active compounds read low 0.0583 | locus YNL248C, strain rpa49, active compounds read low 0.0814 | locus YNL250W, strain rad50, active compounds read low 0.0854 | locus YNL271C, strain bni1, active compounds read low 0.0657 | locus YNL298W, strain CLA4, active compounds read low 0.0613 | locus YNL307C, strain MCK1, active compounds read low 0.0688 | locus YNL322C, strain KRE1 (second series), active compounds read low 0.0705 | locus YNR049C, strain mso1, active compounds read low 0.0644 | locus YNR052C, strain pop2, active compounds read low 0.0622 | locus YOL147C, strain pex11, active compounds read low 0.0601 | locus YOR001W, strain rrp6, active compounds read low 0.0736 | locus YOR061W, strain CKA2, active compounds read low 0.0512 | locus YOR069W, strain VPS5, active compounds read low 0.0495 | locus YOR070C, strain gyp1, active compounds read low 0.0684 | locus YOR080W, strain dia2, active compounds read low 0.0706 | locus YOR083W, strain WHI5, active compounds read low 0.0687 | locus YOR106W, strain vam3, active compounds read low 0.065 | locus YOR136W, strain idh2, active compounds read low 0.0767 | locus YOR144C, strain elg1, active compounds read low 0.062 | locus YOR184W, strain ser1, active compounds read low 0.0708 | locus YOR231W, strain MKK1, active compounds read low 0.0947 | locus YOR265W, strain rbl2, active compounds read low 0.066 | locus YOR270C, strain vph1, active compounds read low 0.0971 | locus YOR290C, strain snf2, active compounds read low 0.0737 | locus YOR316C, strain cot1, active compounds read low 0.0627 | locus YPL051W, strain arl3, active compounds read low 0.0688 | locus YPL078C, strain atp4, active compounds read low 0.0715 | locus YPL106C, strain sse1, active compounds read low 0.116 | locus YPL240C, strain hsp82, active compounds read low 0.0653 | locus YPL256C, strain CLN2, active compounds read low 0.116 | locus YPR119W, strain clb2, active compounds read low 0.0705 | locus YPR141C, strain kar3, active compounds read low 0.0696 | locus YPR163C, strain tif3, active compounds read low 0.0728 | locus YPR167C, strain met16, active compounds read low 0.0671 | strain wtn01, active compounds read low 0.0665
